Compound activity as filed in PubChem.
GCN5L2 inh = blocks human GCN5L2 histone acetyltransferase | GCN5L2 HAT assay, ThioGlo1 CoA-SH fluorescence | Potency, µM (highest dose often 58.9 µM), without a hit: at the highest dose activity change, negative = inhibition, hits mostly inhibitors | 390,000 compounds, 0.21% hits | AID 504327
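qHTS, 1536-well. 20nM enzyme, pH 7.5 HEPES/EDTA/Tween-20 buffer; 15 min compound preinc., RT. Start: 75uM H3(1-25), 70uM AcCoA, 50uM ThioGlo1. Read Ex340/Em540 at t=0 (autofluorescence flag) and t=20 min.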
TDP1 block = blocks human tyrosyl-DNA phosphodiesterase 1 | AID 485290 | recombinant TDP1, AlphaScreen DNA substrate cleavage | 350,000 compounds, 0.28% hits | Potency, µM (highest dose often 130 µM), inactives show at the top dose activity change, negative = inhibition, usual class: inhibitors | Q9NUW8; also: nearly all actives have a fitted effect of over 40% in size
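AlphaScreen read-out: signal falls as enzyme removes the 3' tyrosine-FITC from a 5'-biotinylated DNA oligo (15 nM, 5 min, RT). Enzyme was E. coli-made recombinant Tdp1 at 1 nM, exposed to compound for 15 min beforehand; beads 10 ug/ml, 10 min.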
RECQ1 helicase = inhibitors of human RECQ1 DNA helicase; P46063; 240,000 compounds, 0.54% hits; RECQ1 DNA unwinding, red fluorescence kinetic read; AID 2549; Potency, µM (titrated, usually from 57.3 µM), inactives show at the top dose activity, negative = inhibition, actives largely listed as inhibitors;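 also: plate controls were vehicle for no effect and no enzyme for full effect; nearly all actives have a fitted effect of over 30% in size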
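50 nM RECQ1T1 preincubated 15 min with compound in Tris pH 8.0 buffer with MgCl2, DTT, Tween-20 and 2.5 ug/ml poly(dI-dC); started with 200 nM TAMRA/BHQ-2 forked duplex and 2 mM ATP. Unwinding read as fluorescence (525/598 nm), two reads 2 h apart.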
APEX1 inh = inhibitors of human APE1 endonuclease; Potency, µM (doses to about 65.8 µM), for inactives: at the highest dose activity change, negative = inhibition, actives largely listed as inhibitors; P27695; recombinant APE1, TAMRA/BHQ-2 abasic DNA cleavage fluorescence; 350,000 compounds, 0.35% hits; AID 2517;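 also: plate controls were vehicle for no effect and reference inhibitor for full effect; nearly all actives have a fitted effect of over 55% in size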
Target sequence (P27695 whole entry, looked up): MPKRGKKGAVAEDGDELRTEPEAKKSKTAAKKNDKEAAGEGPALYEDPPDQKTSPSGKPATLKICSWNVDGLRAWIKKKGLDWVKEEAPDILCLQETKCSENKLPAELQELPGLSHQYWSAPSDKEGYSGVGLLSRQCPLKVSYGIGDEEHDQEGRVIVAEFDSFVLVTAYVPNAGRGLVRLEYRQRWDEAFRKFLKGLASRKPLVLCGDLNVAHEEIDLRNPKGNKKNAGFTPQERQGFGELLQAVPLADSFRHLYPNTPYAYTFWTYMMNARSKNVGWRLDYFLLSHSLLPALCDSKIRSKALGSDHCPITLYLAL
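Compound pre-exposure to 0.75 nM APE1, 15 min at ambient temperature. Reaction initiated with 50 nM TAMRA/BHQ-2 THF substrate, read immediately in kinetic mode, 525 nm excitation, 598 nm emission.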
KDM4E inh = blocks human JMJD2E demethylase activity; JMJD2E catalytic domain, FDH-coupled NADH fluorescence (FDH is formaldehyde dehydrogenase); 230,000 compounds, 1.6% hits; AID 2147; B2RXH2; Potency, µM (doses to about 57.1 µM), without a hit: at the top dose activity change, negative = inhibition, hits mostly inhibitors; active = well fitted inhibition curve with a large enough effect, not every such curve was filed as active; inconclusive = small, poorly fitted or top-dose-only effect, or another doubt; inactive = no such curve, though single readings can be large or run the other way;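 also: 0% = wells with enzyme and -100% = buffer wells without enzyme; nearly all actives have a fitted effect of over 50% in size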
Target sequence (B2RXH2 1-337 limits assumed): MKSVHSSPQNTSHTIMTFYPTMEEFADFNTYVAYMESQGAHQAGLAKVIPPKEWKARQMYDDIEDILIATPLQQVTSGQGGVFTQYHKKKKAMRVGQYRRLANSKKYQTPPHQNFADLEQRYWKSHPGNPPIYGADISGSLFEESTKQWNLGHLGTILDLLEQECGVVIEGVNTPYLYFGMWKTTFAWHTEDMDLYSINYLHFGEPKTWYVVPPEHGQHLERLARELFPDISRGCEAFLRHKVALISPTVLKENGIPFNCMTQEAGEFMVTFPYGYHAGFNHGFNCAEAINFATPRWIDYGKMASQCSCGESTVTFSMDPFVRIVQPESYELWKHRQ
BLM helicase inh = Bloom syndrome helicase (human) inhibition; Potency, µM (highest dose often 56.1 µM), inactives show at the top dose activity change, negative = inhibition, most hits filed as inhibitors; 350,000 compounds, 0.2% hits; recombinant BLM DNA unwinding, fluorescence dequenching;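 also: plate controls were vehicle for no effect and no enzyme for full effect; nearly all actives have a fitted effect of over 35% in size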
* hit, by the source's call; i = inactive; ? = inconclusive; . = not tested or not shown; [ ] = dose if it differs, or a comment. Only a selection was taken, and hits are over-represented in it overall. Unless noted, calls follow the shape of the dose curve; as a rule, active = well fitted curve in the direction sought with a large enough effect; inconclusive = small, poorly fitted or top-dose-only effect, or another doubt; inactive = no such curve, though single readings can be large; an effect the other way counts as inactive or inconclusive. Unless noted, % is scaled to controls: 0 for no effect and ±100 for the full control effect; potency is read from the fitted curve at half-maximal effect.

SMILES	GCN5L2 inh	TDP1 block	RECQ1 helicase	APEX1 inh	KDM4E inh	BLM helicase inh
N=C1/C(=C/c2ccc(-c3cccc(C(=O)O)c3)o2)C(=O)N=C2SC(CC(=O)N3CCOCC3)=NN12	-25%	8.9µM*	.	?	.	8%
O=S(=O)(Nc1cc2nc3ccccc3nc2n1Cc1ccccc1)c1ccc(Cl)cc1	?	-3%	6%	1%	?	5µM*
O=S1(=O)N=C(Oc2ccc(-c3ccccc3)cc2)c2ccccc21	.	2%	.	.	.	.
Cc1ccc(CNS(=O)(=O)c2cc3c(cc2Cl)NC(=O)CO3)o1	-11%	0%	.	.	.	-3%
Cc1cc(O)ccc1Nc1nc2ccccc2nc1Nc1ccc(O)cc1C	-5%	6%	-7%	8%	25µM*	-11%
CCCCC1=CC2=CC(=O)C(C)(OC(=O)CC)C(=O)C2=CN1c1ccncc1 (stereo unspecified)	.	7%[21 µM]	-2%[11.5 µM]	0%[12.4 µM]	10%[11.4 µM]	-1%[12.4 µM]
COc1cccc(/C=N/NC(=O)c2cc(-c3cccn3C)n[nH]2)c1O	-3%	11%	i	-4%	16µM*	-18%
C=C(C)C(=O)Nc1cccc(C2=NOC3(C2)C[C@H](C(N)=O)N(C(=O)c2ccccc2)C3)c1 (stereo partly specified)	-1%	?	i	-5%	2%	1%
COc1cc(C2NC(=O)NC(C)=C2C(=O)OCc2ccccc2)ccc1O (stereo unspecified)	-1%	9%	i	1%	2%	14µM*
COc1ccc(S(=O)(=O)c2c(Nc3cccc(C)c3C)sc(C(=O)c3ccccc3)c2N)cc1	-3%	0%	.	.	.	-4%
CC(C)c1cccc(-c2ccc3c(c2)S(=O)(=O)c2cccc(C(=O)O)c2C3=O)c1	-23%	3%	.	-5%	.	.
N#Cc1c(N)sc(=S)c2c1CCCCC2	?	10µM*	?	?	22µM*	-30%
COC(=O)C1=CO[C@@H](O[C@@H]2O[C@H](CO)[C@@H](O)[C@H](O)[C@H]2O)C2C1CC(O)O[C@H]2C (stereo partly specified)	1%	0%	.	-4%	.	.
CCOc1ccc(C=NNc2ccc(S(=O)(=O)Nc3ccccc3C(=O)O)cc2[N+](=O)[O-])cc1OC	?	.	.	17µM*	.	.
O=[N+]([O-])c1cccc(C=Nc2cccc3ccccc23)c1O	35µM*	3%	.	5%	.	-16%
CC(C)Oc1cccc(-c2nnc(SCC(=O)Nc3ccc4c(c3)OCCO4)n2N)c1	25µM*	5%	-3%	-2%	-8%	-2%
COc1cc(-c2nnc(COC(=O)c3ccc(C)o3)o2)cc(OC)c1OC	1%	20µM*	.	24µM*	.	.
CCSc1ncc(/C=N/Nc2ccc(Cl)cc2)n1C	-10%	13%	-3%	1%	18µM*	4%
C#CCOCCOCCOCCNc1nc(N2CCN(C(=O)[C@H](CCC(=O)O)n3cc(C(N)CO)nn3)CC2)nc(N2CCN(C(=O)[C@H](CCC(=O)O)n3cc(C(N)CO)nn3)CC2)n1 (stereo partly specified)	1%	-1%	i	?	-6%	-2%
Cc1ccc2nc(/C(C#N)=C/c3ccc(O)c(O)c3)[nH]c2c1	-3%	8%	.	6%	.	20µM*
Cc1nc2c(C(=O)NCCc3ccccc3)c[nH]n2c(=O)c1Cc1ccc(F)cc1Cl	?	11%	.	.	.	-6%
O=C(COc1ccc(/C=C\[N+](=O)[O-])cc1)N1CCOCC1	-12%	6%	32µM*	?	-30%	0%
Cc1cc(-c2ccc(N=Nc3c(S(=O)(=O)O)cc4cc(S(=O)(=O)O)cc(N)c4c3O)c(C)c2)ccc1N=Nc1c(S(=O)(=O)O)cc2cc(S(=O)(=O)O)cc(N)c2c1O	11µM*	.	.	0.47µM*	.	-83%
COc1ccc(-c2nc3cccc(C)n3c2Nc2ccc(C)cc2)cc1	.	7%	.	.	.	.
CCOC(=O)/C=C/c1cc(F)c(S(=O)(=O)N2CCN(S(=O)(=O)c3ccc4c(c3)OCCO4)CC2)cc1F	.	1%	.	.	.	.
SMILES	GCN5L2 inh	TDP1 block	RECQ1 helicase	APEX1 inh	KDM4E inh	BLM helicase inh
Cc1cc(/C=N/NC(=O)C(=O)NCc2ccccn2)c(C)n1-c1cccc(Br)c1	0%	7%	-26%	-1%	-13%	-5%
CC(=O)Nc1ccc(OCCOc2ccc(/C=C3\C(=N)N4N=C(C)SC4=NC3=O)cc2)cc1	-18%	.	.	-12%	.	2%
COc1cccc(C2c3c(ncn(Cc4cccs4)c3=N)Oc3ccc4ccccc4c32)c1 (stereo unspecified)	.	5%	.	.	.	.
CNc1ccc(Br)cc(C(=O)/C=C/c2cccc(OC)c2OC)c1=O	-9%	4%[56.1 µM]	-27%	?	28µM*	?
NS(=O)(=O)c1ccc(NCCCn2ccnc2)c([N+](=O)[O-])c1	-5%	12%	.	41%	.	-1%
c1cn(-c2cc(-c3ccc4c(c3)OCO4)ncn2)cn1	?	.	-8%	8.9µM*	.	-2%
Nc1nnc(CC(=O)N/N=C\c2cc([N+](=O)[O-])ccc2O)s1	20%	8%	-6%	2%	14µM*	4%
CC(=O)N(O)CCCCCNC(=O)CCC(=O)N(O)CCCCCNC(=O)CCC(=O)N(O)CCCCCN	-8%	7%	9%	7%	22µM*	5%
C#CCOCCOCCOCCNc1nc(N2CCN(C(=O)[C@H](Cc3cc4ccccc4[nH]3)n3cc([C@@H](N)CC(C)C)nn3)CC2)nc(N2CCN(C(=O)[C@H](Cc3cc4ccccc4[nH]3)n3cc([C@@H](N)CC(C)C)nn3)CC2)n1	-3%	10%	?	4%	?	22µM*
Cc1cc2c(s1)c1cnn(Cc3ccc(F)c(F)c3F)c(=O)c1n2C	.	-3%	.	.	.	.
OCCC1CN(CCCn2cccn2)CCN1C1CCCCC1 (stereo unspecified)	25µM*	8%	-11%	0%	-3%	-2%
N#Cc1nc(NCCO)nc(Nc2ccccc2)n1	.	20%	i	?	.	6%
O=C1CCc2cc(S(=O)(=O)Nc3ccncc3)ccc2N1	.	1%	.	.	.	.
Cc1ccccc1-c1nc(N2CCN(C)CC2)c2ccccc2n1	-11%	.	i	0%	.	-7%
CCN1CCN(c2c(/C=C3\SC(=S)N(Cc4ccco4)C3=O)c(C)c(C#N)c(=O)n2C)CC1	0%	-5%	-10%	-5%	13µM*	-12%
COc1ccc(C(=O)N(Cc2ccccc2)Cc2ccc(OC)c(COc3ccc(NC(C)=O)cc3)c2)cc1	.	0%	.	.	.	.
CN1C(=O)/C(=C/c2coc3ccc(O)cc3c2=O)SC1=S	-1%	3%	-21%	4%	5%	-2%
O=C(N/N=C/c1sc(=O)n(Cc2ccc(Br)cc2)c1Cl)c1ccco1	-24%	40µM*	.	?	.	-20%
COc1ccc(C(=O)NCc2ccc3c(c2)CCN3C(=O)c2ccc(C)cc2)cc1	-2%	7%	.	.	.	-5%
O=C(OCc1cc(=O)n2ccsc2n1)c1ccccc1NCCO	-21%	45µM*	.	-13%	.	.
Cc1cccc(NC(=O)CSc2nc3n[nH]c(C)c3c(=N)n2-c2cccc(Cl)c2)c1	3%	4%	.	.	.	2%
O=[N+]([O-])c1ccc(O)c(/C=N/NC(=S)Nc2ccc(Cl)cc2Cl)c1	2%	12%	-25%	9%	8.9µM*	-26%
CC1(C)CC(=O)C(N=Nc2ccc(C(F)(F)F)cc2[N+](=O)[O-])=C(O)C1	-2%	11%	-4%	?	13µM*	-6%
